Calls of active or inactive are those of the source.
Tests used:
[1] = binders of probe aFSTL3 on microarray, primary screen, stem cell growth factor project, biochemical, small-molecule microarray, fluorescence 635/667 (AID 1064); settings: higher = more signal;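 also: measures binding of the biotinylated anti-FSTL3 antibody to printed compounds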
[2] = binders from COS7 lysate, DM2A8 probe, primary screen, torsin A project, cell lysate, small-molecule microarray, fluorescence 635/667 (AID 1065); settings: higher = more signal, COS7 lysate expressing mutant human TOR1A
[3] = binders of probe aFGF2 on microarray, primary screen, stem cell growth factor project, biochemical, small-molecule microarray, fluorescence 635/667 (AID 1067); settings: higher = more signal;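 also: measures binding of biotinylated aFGF2 protein to printed compounds on slides; z-score merges feature fluorescence and signal-to-noise across triplicate slides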
[4] = binders of probe aFGF10 on microarray, primary screen, stem cell growth factor project, biochemical, small-molecule microarray, fluorescence 635/667 (AID 1071); settings: higher = more signal;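 also: score merges 667 nm spot intensity and signal to noise from triplicate slides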
[5] = biological target: Neurogenic locus notch homolog protein 2 (Homo sapiens) (UniProt Q04721); assay: Notch2 binders on small-molecule microarrays, primary screen, biochemical, small-molecule microarray, 635 nm fluorescence, stem cell growth factors (AID 1073); settings: Notch2 binding, higher = more signal
[6] = biological target: Pro-neuregulin-1, membrane-bound isoform (Homo sapiens) (UniProt Q02297); assay: NRG1 binders on small-molecule microarrays, primary screen, psychiatric disease protein project, biochemical, small-molecule microarray, fluorescence 635/667 (AID 1075); settings: NRG1 binding, 635 nm fluorescence, higher = more signal;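 also: score combines 667 nm spot fluorescence with signal to noise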
[7] = tested on: Neuregulin-1 EGF-like domain; assay: binders of neuregulin-1 EGF-like domain, primary screen, biochemical, small-molecule microarray, 635 nm fluorescence (AID 1081); settings: small-molecule microarray binding, higher = more signal;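 also: binding of the protein to compounds printed on small-molecule microarray slides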
[8] = FRG1 promoter luciferase signal modulators, primary screen, FRG1 inhibition for FSHD, cell-based, C2C12 myotubes, firefly/Renilla luciferase, luminescence (AID 1084); settings: higher = more signal, called active from +8 up or from −8 down
[9] = binders of probe aFST on microarray, primary screen, stem cell growth factor project, biochemical, small-molecule microarray, fluorescence 635/667 (AID 1086); settings: higher = more signal;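 also: score merges 667 nm fluorescence with signal-to-noise of each printed compound spot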
[10] = binders of probe aHhip on microarray, primary screen, stem cell growth factor project, biochemical, small-molecule microarray, fluorescence 635/667 (AID 1087); settings: higher = more signal;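 also: score merges spot fluorescence at 667nm with spot signal to noise ratio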
[11] = tested on: PRMT1 (protein arginine N-methyltransferase 1); assay: PRMT1 binders on small-molecule microarrays, primary screen, biochemical, small-molecule microarray, 635 nm fluorescence (AID 1088); settings: small-molecule microarray binding, higher = more signal;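 also: binding of Prmt1 protein to compounds spotted on small-molecule microarray slides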
[12] = yeast growth modulation, basal conditions, primary screen, YJM789 clinical isolate, OD600, 24 h (AID 1089);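 also: growth of clinical yeast isolate S. cerevisiae YJM 789 seeded 1000 cells per well; test concentration not given here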; settings: S. cerevisiae YJM789 growth, higher = more signal, called active from +8 up or from −8 down
[13] = fission yeast growth modulation, primary screen, strain 972, OD600, 24 h, no modulator (AID 1090);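 also: basal condition with compound alone and no growth modifier present; test concentration not given here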; settings: S. pombe 972 growth, higher = more signal, called active from +8 up or from −8 down
[14] = S. cerevisiae growth modulation with rapamycin, primary screen, strain BY4716, OD600, 96 h (AID 1091); settings: higher = more signal, called active from +8 up or from −8 down; also: test concentration not given here
[15] = biological target: Torsin-1A-interacting protein 2 (Homo sapiens) (UniProt Q8NFQ8); assay: LULL1 binders on small-molecule microarray, primary screen, cell lysate, human LULL1 lysate, 635/667 nm fluorescence (AID 1092); settings: hLULL1 lysate binding, 635 nm fluorescence, higher = more signal;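 also: probe is lysate of COS7 cells overexpressing human LULL1; score merges per-feature 667 nm fluorescence with signal-to-noise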
[16] = E. coli growth modulation, two-sided OD650, primary screen, E. coli filamentation project, strain DRC41, 24 h (AID 1093); settings: OD650, 24 h, higher = more signal, called active from +8 up or from −8 down;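 also: MC1000 strain lacking acrAB efflux and sulA so SOS filamentation is blocked; test concentration not given here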
[17] = small-molecule microarray binders of probe aLefty2, primary screen, biochemical, biotinylated probe, 635/667 nm fluorescence (AID 1094); settings: higher = more signal;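 also: score merges spot fluorescence near 667 nm with spot signal-to-noise ratio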
[18] = tested on: Noggin (protein binding on small-molecule microarray); assay: Noggin binders on small-molecule microarray, primary screen, biochemical, 635/667 nm fluorescence (AID 1095); settings: 635 nm fluorescence, higher = more signal;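 also: score merges 667 nm feature fluorescence with signal to noise over triplicate slides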
[19] = biological target: Neurogenic locus notch homolog protein 3 (Homo sapiens) (UniProt Q9UM47); assay: NOTCH3 binders on small-molecule microarray, primary screen, biochemical, 635/667 nm fluorescence (AID 1096); settings: NOTCH3 binding, 635 nm fluorescence, higher = more signal
[20] = small-molecule microarray binders of probe aEGFR, primary screen, biochemical, biotinylated probe, 635/667 nm fluorescence (AID 1097); settings: higher = more signal;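 also: probe is a biotinylated anti-EGFR antibody binding compounds printed on slides; score combines fluorescence near 667 nm and signal to noise of each spot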

Neurogenic locus notch homolog protein 3 (Homo sapiens), sequence (Q9UM47 whole entry, looked up): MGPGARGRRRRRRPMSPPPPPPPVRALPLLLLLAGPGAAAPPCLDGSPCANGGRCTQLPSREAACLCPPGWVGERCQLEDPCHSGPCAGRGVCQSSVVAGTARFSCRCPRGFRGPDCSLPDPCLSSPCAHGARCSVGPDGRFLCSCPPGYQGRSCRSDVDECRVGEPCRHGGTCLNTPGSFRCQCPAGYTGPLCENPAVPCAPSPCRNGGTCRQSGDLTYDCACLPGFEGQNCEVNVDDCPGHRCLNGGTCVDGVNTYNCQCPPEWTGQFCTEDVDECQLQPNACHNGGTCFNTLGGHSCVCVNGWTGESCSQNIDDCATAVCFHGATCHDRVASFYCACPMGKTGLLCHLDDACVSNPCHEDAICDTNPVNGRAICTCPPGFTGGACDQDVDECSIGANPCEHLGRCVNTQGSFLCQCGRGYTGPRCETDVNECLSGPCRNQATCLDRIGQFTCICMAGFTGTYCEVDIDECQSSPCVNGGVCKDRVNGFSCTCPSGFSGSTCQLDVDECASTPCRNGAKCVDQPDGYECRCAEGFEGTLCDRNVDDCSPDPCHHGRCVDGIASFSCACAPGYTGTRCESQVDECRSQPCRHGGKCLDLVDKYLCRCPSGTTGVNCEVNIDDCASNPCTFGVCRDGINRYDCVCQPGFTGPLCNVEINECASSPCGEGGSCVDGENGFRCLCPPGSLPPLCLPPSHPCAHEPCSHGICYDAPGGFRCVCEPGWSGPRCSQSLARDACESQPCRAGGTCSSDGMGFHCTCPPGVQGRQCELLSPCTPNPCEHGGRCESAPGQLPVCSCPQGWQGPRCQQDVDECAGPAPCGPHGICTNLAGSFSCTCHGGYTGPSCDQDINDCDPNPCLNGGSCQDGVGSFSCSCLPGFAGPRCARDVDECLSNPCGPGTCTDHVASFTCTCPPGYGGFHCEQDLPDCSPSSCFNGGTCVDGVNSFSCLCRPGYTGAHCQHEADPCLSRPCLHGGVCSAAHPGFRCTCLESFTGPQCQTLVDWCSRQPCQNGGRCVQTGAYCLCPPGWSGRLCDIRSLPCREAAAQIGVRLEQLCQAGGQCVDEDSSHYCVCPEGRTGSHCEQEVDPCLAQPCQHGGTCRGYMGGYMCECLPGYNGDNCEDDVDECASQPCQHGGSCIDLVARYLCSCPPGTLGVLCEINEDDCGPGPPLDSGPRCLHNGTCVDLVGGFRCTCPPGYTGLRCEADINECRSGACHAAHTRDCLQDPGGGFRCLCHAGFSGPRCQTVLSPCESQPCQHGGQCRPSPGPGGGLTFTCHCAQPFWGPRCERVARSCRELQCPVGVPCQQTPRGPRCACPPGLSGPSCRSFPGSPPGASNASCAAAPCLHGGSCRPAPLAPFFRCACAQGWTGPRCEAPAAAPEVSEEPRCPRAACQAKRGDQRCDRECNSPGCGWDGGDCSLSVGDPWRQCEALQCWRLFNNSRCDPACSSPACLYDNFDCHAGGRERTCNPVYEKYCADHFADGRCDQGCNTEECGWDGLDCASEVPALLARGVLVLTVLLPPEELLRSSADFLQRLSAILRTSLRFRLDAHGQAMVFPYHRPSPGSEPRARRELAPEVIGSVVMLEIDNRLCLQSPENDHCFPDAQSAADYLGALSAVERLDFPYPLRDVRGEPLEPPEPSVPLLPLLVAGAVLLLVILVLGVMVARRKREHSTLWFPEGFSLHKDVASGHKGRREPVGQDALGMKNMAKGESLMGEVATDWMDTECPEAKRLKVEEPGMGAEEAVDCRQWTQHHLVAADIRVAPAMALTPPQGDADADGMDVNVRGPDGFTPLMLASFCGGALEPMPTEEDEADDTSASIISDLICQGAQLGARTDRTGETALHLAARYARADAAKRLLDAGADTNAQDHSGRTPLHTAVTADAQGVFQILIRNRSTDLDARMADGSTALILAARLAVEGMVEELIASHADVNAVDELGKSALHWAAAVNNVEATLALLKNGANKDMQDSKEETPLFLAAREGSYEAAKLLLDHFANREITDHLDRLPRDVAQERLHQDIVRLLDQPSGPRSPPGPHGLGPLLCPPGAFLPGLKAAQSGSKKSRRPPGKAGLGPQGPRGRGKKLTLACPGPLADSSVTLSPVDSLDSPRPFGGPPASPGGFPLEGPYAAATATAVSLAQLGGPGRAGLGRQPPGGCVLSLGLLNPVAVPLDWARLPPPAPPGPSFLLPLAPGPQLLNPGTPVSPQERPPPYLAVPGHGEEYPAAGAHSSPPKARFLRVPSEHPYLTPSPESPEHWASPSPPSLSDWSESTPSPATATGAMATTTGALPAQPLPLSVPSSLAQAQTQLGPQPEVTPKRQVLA
Torsin-1A-interacting protein 2 (Homo sapiens), sequence (Q8NFQ8 whole entry, looked up): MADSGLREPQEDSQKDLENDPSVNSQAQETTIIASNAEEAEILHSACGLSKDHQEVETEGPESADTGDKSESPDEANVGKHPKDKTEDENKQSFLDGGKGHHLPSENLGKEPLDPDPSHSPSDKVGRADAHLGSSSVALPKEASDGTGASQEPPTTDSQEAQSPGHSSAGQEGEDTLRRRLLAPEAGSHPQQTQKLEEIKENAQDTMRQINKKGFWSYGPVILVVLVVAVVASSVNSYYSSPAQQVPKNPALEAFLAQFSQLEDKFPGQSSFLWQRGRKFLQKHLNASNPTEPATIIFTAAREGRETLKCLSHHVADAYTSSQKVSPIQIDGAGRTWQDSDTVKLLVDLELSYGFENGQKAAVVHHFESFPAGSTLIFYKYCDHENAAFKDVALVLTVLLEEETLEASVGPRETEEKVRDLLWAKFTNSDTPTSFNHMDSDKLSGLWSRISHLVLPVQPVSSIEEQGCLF
Pro-neuregulin-1, membrane-bound isoform (Homo sapiens), sequence (Q02297 whole entry, looked up, the tested form may be a part, canonical isoform): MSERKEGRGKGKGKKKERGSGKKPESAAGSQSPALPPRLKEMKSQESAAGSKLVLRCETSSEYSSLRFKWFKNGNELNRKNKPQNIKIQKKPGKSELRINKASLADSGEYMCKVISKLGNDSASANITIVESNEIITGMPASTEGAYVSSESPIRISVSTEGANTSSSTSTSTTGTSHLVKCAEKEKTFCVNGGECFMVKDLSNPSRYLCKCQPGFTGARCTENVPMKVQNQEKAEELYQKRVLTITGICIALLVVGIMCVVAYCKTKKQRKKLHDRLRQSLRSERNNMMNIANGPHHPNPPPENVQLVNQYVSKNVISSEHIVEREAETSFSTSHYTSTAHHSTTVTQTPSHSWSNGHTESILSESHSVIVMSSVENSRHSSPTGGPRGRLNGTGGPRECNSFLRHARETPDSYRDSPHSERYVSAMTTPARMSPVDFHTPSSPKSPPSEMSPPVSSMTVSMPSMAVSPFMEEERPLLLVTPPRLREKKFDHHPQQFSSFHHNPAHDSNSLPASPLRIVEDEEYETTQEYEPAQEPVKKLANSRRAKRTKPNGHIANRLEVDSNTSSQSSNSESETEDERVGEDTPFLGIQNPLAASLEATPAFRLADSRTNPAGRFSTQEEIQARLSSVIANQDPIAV

Compound	composite z-score [1]	composite z-score [2]	composite z-score [3]	composite z-score [4]	composite z-score [5]	composite z-score [6]	composite z-score [7]	z-score [8]	composite z-score [9]	composite z-score [10]	composite z-score [11]	z-score [12]	z-score [13]	z-score [14]	composite z-score [15]	z-score [16]	composite z-score [17]	composite z-score [18]	composite z-score [19]	composite z-score [20]
O=C(O)[C@@]1(CCS(=O)(=O)c2ccccc2)COC(c2ccc(OCCCO)cc2)=N1	0.803	-0.715	-0.196	-0.0573	-0.243	0.964	1.35	0.143 (inactive)	-0.0694	0.35	-0.16	0.608 (inactive)	-2.3 (inactive)	-0.717 (inactive)	2.76	-0.16 (inactive)	0.188	-0.754	-0.395	-0.0828
CCCCCN1CC=CC23O[C@@H]4/C=C\CCCOC(=O)C4[C@H]2C(=O)N(C(CO)C(C)C)[C@@H]3C1=O (stereo not given in full)	-0.101	-0.856	-0.103	-0.106	-0.65	-0.583	1.52	-0.196 (inactive)	-0.384	0.0854	0.0207	-0.215 (inactive)	-0.84 (inactive)	-0.809 (inactive)	0.868	1.65 (inactive)	-0.124	0.0296	0.243	-0.201
CN(C)CCCNC(=O)[C@@]1(C)c2ccccc2C(=O)N(Cc2cc(F)cc(C(F)(F)F)c2)[C@H]1c1ccc(CO)cc1	-0.0117	-0.224	-0.144	-0.681	-1.23	1.05	-0.164	-0.712 (inactive)	-0.641	-0.132	0.936	-1.46 (inactive)	-2.05 (inactive)	-2.02 (inactive)	3.12	0.0544 (inactive)	-0.203	-0.986	-0.604	-0.237
COCCOC(=O)N1C(=O)[C@@]2(c3ccccc31)[C@H](c1ccc(O)cc1)N1[C@H](c3ccccc3)[C@H](c3ccccc3)OC(=O)[C@H]1[C@@H]2C(=O)NC[C@H](O)c1ccccc1	0.0147	0.702	-0.0702	0.157	0.187	1.8	1.26	-0.567 (inactive)	0.118	0.0093	1.51	0.385 (inactive)	-0.238 (inactive)	2.73 (inactive)	2.98	0.505 (inactive)	-0.23	0.399	0.669	-0.165

Source: PubChem BioAssay
